The supplement of paper PMC11417369
± gives the standard deviation of the averaged measurements. The full ranking holds about 25,000 sequences; the median of “ln(normalized median fluorescence intensity)” is about 7.9, and the highest 2% start at about 11. This excerpt belongs to a sample that is enriched for the highest values.

System: PfAP2-I AP2 domain 3 (GST-tagged)
Test: gcPBM binding intensity (ln(normalized median fluorescence intensity)); higher = stronger DNA binding
How it was run: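 Plasmodium falciparum DNA-binding domains carrying a GST tag were expressed in E. coli and applied for 1 h, at about 25 μg on average, to an Agilent 4 × 180k array. The array held primer-extended double-stranded 36-bp intergenic genomic probes together with negative controls, and binding took place in 1× PBS with 1% milk, 0.2 mg/ml BSA, 0.5% salmon testes DNA and 0.03% Triton X-100. An Alexa488 anti-GST antibody detected bound protein, and the array was scanned at 488 nm. Binding intensity is taken as the highest Masliner-normalised natural-log median intensity across replicate spots of either probe orientation.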

Sequence	gcPBM binding intensity (ln)
CCACGAGAATATATAGTGCATAATAATTTTTTTTTG	11.1 ± 0.4
GTTTTATAAAAAGGCGCACACATATACATAAATATA [CACACA_site1864]	8.47 ± 0.37
TATATATATTTATGCACACAAAATATATTATAGAAT [CACACA_site3740]	9.99 ± 0.4
TATATATGTTTATGTAGTACTATATATCCCTTTCTT [XGTACX_site7049]	7.61 ± 0.53
ATAAGAATATATAGAGTGCGTTGAAGAATTATAATA	9.89 ± 0.27
AGTATACATTCATTTTGTACTCAATGATTTGATAAC [XGTACX_site6787]	7.63 ± 0.42
TATATAATAATTTAGAGTACTGATAAAATATTCCAT [XGTACX_site6200]	7.55 ± 0.47
ACATATTTTTAATACACACTCAAAAAAGTACTTAAC [CACACA_site3014]	8.2 ± 0.28
ATACTTTTAATATGCACATGCAAATATGAAATATCG [TGCATGCA_site603]	9.22 ± 0.39
AAAAAATATTATATATGTACATAATATTTTTTTTTT [XGTACX_site5909]	7.47 ± 0.39
AAAAATAAAGAAACAGGTACGCATATATTAAGATAT [XGTACX_site8097]	7.98 ± 0.78
TATACGTATTACAGAGTGCAATAAACAGTATATATT	10.9 ± 0.66
AAAATAAAATTAGTTGCATGCAACTTAAACAGAAAT [TGCATGCA_site860]	8.14 ± 0.63
AATATTATTATTATTACACACACAATTATATTTACC [CACACA_site8061]	7.93 ± 0.38
ACAAAAAAATAAGGTGCACACAAAAAAAAAAAAAAA [CACACA_site8171]	10.7 ± 0.76
GACATATTCCCCCCCACACACACACCCACATACATA [CACACA_site2302]	10.8 ± 0.26
TGTATTAAAAATTTGGTGCAACTTTTACATAATAAT	9.49 ± 0.18
AGTTTGTTTTTTTTTTTTTTTTCCTGTCACAAACAA [CACACA_negctrl_site1093]	8.22 ± 0.62
AGGCACGTGTTATATACACACATAATCAAATAAACT [CACACA_site7852]	8.11 ± 0.61
TTGTTTTGGATTATCACACATATAATATATACTCAT [CACACA_site4780]	7.82 ± 0.68

Sequence	gcPBM binding intensity (ln)
TTATAAAAAAAAAAAAAAAAAAAAACCAATATAATA [CACACA_negctrl_site968]	7.3 ± 0.48
AGAGGAAAAATAAAAGGAAAAAAGAAAATAATATTG [CACACA_negctrl_site852]	7.45 ± 0.73
AATAAATAGAAAGAGGTGCTACATTATATTATTTAT	8.73 ± 0.3
TTATTTTTGTTCATAGTGCATAGAATTTATACATAT	9.91 ± 0.33
TTACAATAAATTATAGTGCAATATTTTATTTAATAT	10.6 ± 0.36
TGTGCATAAATTTATGCACACATAAAAAAAAAAAAA [CACACA_site8954]	11.5 ± 0.93
TTTCTTTTTTTTTGAAGTACATAAAAATATAAAAAA [XGTACX_site311]	8.03 ± 0.085
ACATAATATACTATTGTGCACATATATATATATATA [GTGCAC_site9761]	10.88 ± 0.085
AGGAAATTTTTTTTTTTTTTTTTTTTTTTTTTTTAC [TGCATGCA_negctrl_site170]	7.5 ± 0.56
TACTATTTTTATAATACACACATATATTTGTGATAT [CACACA_site1775]	7.84 ± 0.44
TTTTTTTTTTTTTGTACATGCAAATATTATGAACAC [TGCATGCA_site571]	8.28 ± 0.53
ATACGTATATAATATACATGCATATATAGCACATAC [TGCATGCA_site376]	9.11 ± 0.66
TATATATTAATCAAAGTGCAATAATAAAATAAAAGT [GTGCAC_site9490]	10.8 ± 0.34
TATCATATATGAAGGTGTACGATTTATTATATAAAT [XGTACX_site7010]	7.87 ± 0.54
ATATATATATATATAGTGCACATTTATATAATTATT	11.43 ± 0.092
TGTCGGCTTAGATTAGTGCACTGAAAAATGAAGTAT [GTGCAC_site9919]	11.8 ± 0.28
AAATACTTAACATTGGTGCATATTTGTAAAATTATT [GTGCAC_site9515]	10.3 ± 0.55
ATAATAAAATAAATCACACATAATATAATGTAATAT [CACACA_site6144]	7.54 ± 0.54
TAAAACACTCATGGCACACATAAAACATTTTTATGA [CACACA_site3574]	8.18 ± 0.24
ATATGTATGTATTTATTATTGTGCATTGTATTTATA [CACACA_negctrl_site664]	9.36 ± 0.38

Sequence	gcPBM binding intensity (ln)
AATGTACGTTTTATAACACACACACTAATAAAAAAA [CACACA_site9286]	8.23 ± 0.36
AATAATGAAACAGGAAAAAAATATTGTTAAAATGTA [XGTACX_negctrl_site400]	7.95 ± 0.78
TATAAAAAAAAAAAATATATATATATATAAATATAA [TGCATGCA_negctrl_site367]	7.28 ± 0.37
AAGGAAAATTTTTGGTGTACACAAAAAAATCCAAAA [XGTACX_site3596]	8.46 ± 0.057
CTGAAATTAACAAAAGTGCATAAAAATAAAAAATAT [GTGCAC_site9652]	10.8 ± 0.38
ACATAATTATTATGCACACATATTTTTATGTATTTA [CACACA_site698]	10.3 ± 0.48
AACATTTATATAAAAGAACACACATATAAAATATTA [CACACA_site9199]	7.62 ± 0.61
AAAGAAATAAGGTGCACACATATACAGATATATATA [CACACA_site4399]	10.3 ± 0.4
ATTATGTATACATAAACACACATATATATAAAAAAA [CACACA_site262]	7.92 ± 0.64
TGATTCAATTTATGCACACTAAAAATTAATTATATT [CACACA_site271]	9.65 ± 0.23
TATTATATAATAAAAATTATTATTATTTGTATAAAT [CACACA_negctrl_site195]	7.21 ± 0.42
TGTGTTCATATATGCACACGCATATATATTATTGTT [CACACA_site3822]	9.1 ± 0.25
AAAAGTCTCTTTTTAGTGCACATTTTATTTAAATAT	11.32 ± 0.078
TTTTTATTTTCATATGTGCACTTATATATATATATA	10.82 ± 0.099
ATATTTTATATAATAGTGCAAATAATATTAAATAAT	10.8 ± 0.37
TTAAAATGAAGAAGTGCACACATATATATATTTATA [CACACA_site8063]	9.67 ± 0.18
TCATATATATTATACACACACATATATAAATATATA [CACACA_site967]	7.87 ± 0.54
TTCTTCTGTTTTATTACACACCATTTTGTGGATACA [CACACA_site5181]	8.38 ± 0.71
ATATATAATTCCCAAGTGCATTTATTTTAATTATTA	10.2 ± 0.12
TTTCTTTTTTTTTAATGTACTTTTTTTATAAAAGGT [XGTACX_site5688]	7.99 ± 0.23
